High-throughput results: PubChem, National Center for Advancing Translational Sciences (NCATS)
Only some compounds are listed: those with a hit (about 19% of all), similar ones and a draw of the others.
TDP1 cell CPT = DT40-hTDP1 cell growth loss with CPT; AID 686979; Potency, µM (titrated, usually from 46.2 µM), without a hit: at the top dose activity change, negative = growth inhibition, hits mostly inhibitors; 420,000 compounds, 12% hits; chicken DT40 Tdp1-/-;hTDP1 cells + 20 nM CPT, ATP luminescence, 48 h; also: potency is read from the fitted curve at half-maximal effect; % is scaled to controls: 0 for no effect and ±100 for the full control effect; nearly all actives have a fitted effect of over 55% in size
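Cell growth measured by CellTiter-Glo luminescence after a minimum 48 h, 37 C compound exposure with 20 nM CPT in Tdp1-knockout DT40 cells stably expressing hTDP1, seeded 400/well; qHTS titration format.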
S-ASM inh = inhibitors of human secretory acid sphingomyelinase; AID 504937; Potency, µM (highest dose often 57.5 µM), inactives show at the top dose activity change, negative = inhibition, most hits filed as inhibitors; placental ASM, HMU-PC fluorogenic substrate, 60 min; 340,000 compounds, 0.006% hits; P17405; also: potency is read from the fitted curve at half-maximal effect
Target sequence (P17405 47-631 limits assumed): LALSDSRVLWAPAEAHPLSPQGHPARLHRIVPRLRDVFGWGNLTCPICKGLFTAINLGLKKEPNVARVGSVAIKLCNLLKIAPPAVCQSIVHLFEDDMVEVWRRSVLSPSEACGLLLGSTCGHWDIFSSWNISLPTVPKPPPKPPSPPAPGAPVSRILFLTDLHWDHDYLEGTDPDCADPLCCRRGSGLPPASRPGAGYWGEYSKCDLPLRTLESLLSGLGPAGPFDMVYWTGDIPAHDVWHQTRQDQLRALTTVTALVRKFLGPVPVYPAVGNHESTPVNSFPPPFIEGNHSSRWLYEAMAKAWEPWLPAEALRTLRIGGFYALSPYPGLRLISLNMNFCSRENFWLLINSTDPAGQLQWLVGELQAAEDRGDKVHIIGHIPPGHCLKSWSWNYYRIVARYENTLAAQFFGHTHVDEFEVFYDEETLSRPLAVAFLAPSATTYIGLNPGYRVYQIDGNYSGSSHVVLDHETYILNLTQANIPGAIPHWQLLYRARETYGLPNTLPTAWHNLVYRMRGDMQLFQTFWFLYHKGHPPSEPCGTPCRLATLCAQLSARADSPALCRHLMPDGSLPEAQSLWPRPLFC
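HMU-PC0 cleavage (9 uM final) by human placental ASM, 60 min at 37 °C following 10 min compound exposure at RT; stopped at pH 10, fluorescence Ex 386/Em 447 nm.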
HepG2 tox = HepG2 cytotoxicity, counter-screen for TGF-b inhibitors. HepG2 CAGA-GFP viability, ATP luminescence, 18 h. Potency, µM (top dose mostly 46.1 µM), for inactives: top-dose activity change, negative = cytotoxicity, usual class: cytotoxic. 410,000 compounds, 0.76% hits. AID 588856; also: potency is read from the fitted curve at half-maximal effect
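CellTiter-Glo luminescence gave cytotoxicity after 18 hours at 37 degrees C. The cells were HepG2 CAGA-GFP in 1% FBS DMEM, stimulated with 500 pg/mL TGF-beta after compound addition. %Activity was normalised to no-cell wells (complete cell-killing) and DMSO (no toxicity), and curves were fitted and classified.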
TGFb SMAD3 inh = TGF-b pathway inhibition; AID 588855; HepG2 CAGA-GFP TGF-b/SMAD3 reporter, GFP fluorescence, 18 h; TGF-beta stimulated, 500 pg/mL final; 410,000 compounds, 1.2% hits; Potency, µM (doses to about 46.1 µM), inactives show top-dose activity, negative = inhibition, most hits filed as inhibitors; also: potency is read from the fitted curve at half-maximal effect; % is scaled to controls: 0 for no effect and ±100 for the full control effect; nearly all actives have a fitted effect of over 65% in size
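Per well, imaged GFP fluorescence of HEPG2 CAGA-GFP cells gives the signal; cells get compound, then TGF-beta (500 pg/mL final), 18 h at 37 degrees C; %Activity versus -TGF-beta and +DMSO controls.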
TDP1 cell noCPT = qHTS for Inhibitors of human tyrosyl-DNA phosphodiesterase 1 (TDP1): qHTS in cells in absence of CPT; 420,000 compounds, 15% hits; DT40 Tdp1-/- hTDP1 cells, no CPT, ATP luminescence, 48 h; Potency, µM (series often up to 46.2 µM), for the others: top-dose activity change, negative = growth inhibition, actives largely listed as inhibitors; also: potency is read from the fitted curve at half-maximal effect; % is scaled to controls: 0 for no effect and ±100 for the full control effect; nearly all actives have a fitted effect of over 55% in size
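No-CPT arm: Tdp1-/-;hTDP1 DT40 cells (400/well) plus compounds, incubated ≥48 hr at 37 °C. Readout CellTiter-Glo luminescence.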
IL1B secr inh = inflammasome signaling inhibition, IL-1 beta readout. THP-1 LPS/ATP IL-1B secretion, AlphaLISA, 16 h; active compounds read low. activity change, % at 57.5 µM. 360,000 compounds, 4.7% hits. AID 743279; in the data active = activity change below about -50%; inconclusive = mostly about -30% to -49%; also: % is scaled to controls: 0 for no effect and ±100 for the full control effect
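Secreted IL-1B measured by AlphaLISA bead assay after 16 h compound exposure of THP-1 cells; compounds (final up to 57.5 uM) added 1 h before LPS (250 ng/mL) and ATP (1.25 mM) stimulation; lower signal means less secretion.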
Starred values were filed as active, the others as inactive; ? = inconclusive; . = no result given. Unless noted, calls follow the shape of the dose curve; as a rule, active = well fitted curve in the direction sought with a large enough effect; inconclusive = small, poorly fitted or top-dose-only effect, or another doubt; inactive = no such curve, though single readings can be large; an effect the other way counts as inactive or inconclusive.

SMILES	TDP1 cell CPT	S-ASM inh	HepG2 tox	TGFb SMAD3 inh	TDP1 cell noCPT	IL1B secr inh
CCOC(=O)C1=C(C)NC(=O)NC1c1cccc(OC)c1OCc1ccccc1Cl (stereo unspecified)	8.2µM*	4%	1%	14%	?	11
Cc1ccc(OC(C)c2nnc(N)s2)cc1Cl (stereo unspecified)	21µM*	3%	0%	7%	?	2
CCc1nc2c(OCCc3cccc(OC)c3)cccn2c1N(C=O)Cc1ccc(OC)cc1	18µM*	.	-7%	-8%	?	-13
O=C(Nc1ccc(CN2CCOCC2)cc1)c1cccs1	-1%	3%	-8%	?	-17%	2
O=C(Cc1ccccc1[N+](=O)[O-])NNC(=O)c1cccs1	5%	1%	-21%	-7%	-1%	11
Cc1cccc(N2CCN(C(=O)c3ccc4c(c3)c(C)c(C)n4C)CC2C)c1 (stereo unspecified)	16µM*	-9%	1%	?	21µM*	-23
Cc1cc2cc(CNC(=O)CC(C)C)ccc2n1C	-7%	0%	-22%	0%	1%	-15
COCCCNC(=O)c1cc(S(=O)(=O)NCCCN2CCCC2=O)ccc1Cl	-1%	2%	1%	-1%	-3%	8
Cc1ccc(N(C)S(=O)(=O)c2cc3c(cc2C)NC(=O)CO3)cc1	?	-1%	-2%	-1%	?	30
Cc1ccc(C(=O)NCc2ccc3c(c2)OCO3)c(Cl)c1	-19%	.	-20%	0%	-3%	-24
O=[N+]([O-])c1cc(NS(=O)(=O)c2ccc(Cl)nc2)ccc1Cl	?	0%	-48%	?	16µM*	-2
COc1ccccc1N(CC(=O)NCc1ccco1)S(=O)(=O)c1ccc(C)cc1	-21%	0%	-13%	-32%	-2%	-85*
O=C(Nc1ccc(F)cc1F)c1ccc2c(O)c(S(=O)(=O)c3ccc(Cl)cc3)c(=O)[nH]c2c1	8%	.	7%	26%	-3%	.
CCn1c(CNC(=O)c2ccc(Cl)cc2)nnc1SCC(=O)NC1=NCCS1	-13%	2%	-6%	5%	-22%	15
O=C(CSc1ncnc2sc3c(c12)CCCC3)N1CCC(c2noc3ccc(F)cc23)CC1	11µM*	-8%	-18%	-8%	10µM*	4
Cc1cc2nc(-c3cccc(NC(=O)COc4ccc(Cl)c(C)c4)c3)oc2cc1C	-28%	.	-11%	16%	-16%	.
COc1ccc(C(=O)NC(=S)NNC(=O)c2ccc3ccccc3n2)cc1	?	11%	-38%	-26%	18µM*	48
COc1ccc(NC(=O)N2CCCC2C(=O)NC2CCCC2)cc1 (stereo unspecified)	-24%	1%	9%	-1%	-6%	8
OCC[C@@H]1C[C@H](O)[C@@H](O)[C@@]2(CCCO2)O1	-3%	0%	5%	8%	3%	17
COc1ccc(/C=N/NC(=O)c2ccc(F)cc2)cc1CN1CCc2cc(OC)c(OC)cc2C1C (stereo unspecified)	?	-5%	-21%	-21%	18µM*	-59*
O=C(Cc1ccccc1)NNC(=O)Nc1ccc(Cl)c(Cl)c1	16µM*	-1%	-21%	0%	21µM*	0
CCCN(C(=O)c1cn(CC(C)C)c(=O)c2cc(OC)c(OC)cc12)c1cccc(C)c1	13µM*	.	-42%	?	15µM*	.
CCC(CC)C(=O)N1CCc2cc(OC)c(OC)cc2C1COc1ccc2c(C)cc(=O)oc2c1 (stereo unspecified)	?	.	-39%	?	16µM*	.
